This is a sample that favours compounds with a hit; in the whole collection about 3.7% have one here.
PI5P4Ka inh: qHTS for Inhibitors of phosphatidylinositol 5-phosphate 4-kinase (PI5P4K); 330,000 compounds, 1.2% hits; PI5P4Kalpha enzyme, ADP-Glo luminescence, 60 min; hits give low values; max response, %; Phosphatidylinositol 5-phosphate 4-kinase type-2 alpha (Homo sapiens), P48426; active means max response of -50% or lower; inconclusive means between -30% and -50%; inactive means -30% or higher; further: value at the top dose of about 77 µM; on the % scale 0 is the no-effect control and ±100 the full control effect
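Human PI5P4Kalpha with substrate in 0.038 M HEPES pH 7.4, 0.28 mM EGTA, 0.1% CHAPS, 5% DMSO; reaction started with 5 microM ATP (final), 60 min at room temperature. ADP formed read by ADP-Glo luminescence.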
VDR inhibitor: Inhibitors of the vitamin D receptor (VDR): qHTS; Potency, µM, without a hit: max response, negative = inhibition, actives largely listed as inhibitors; Vitamin D3 receptor (Homo sapiens), P11473; VDR-SRC2-3 peptide fluorescence polarization, 2 h; AID 504847, 2011; 400,000 compounds, 0.93% hits; further: potency means the concentration at half of the fitted maximal effect; on the % scale 0 is the no-effect control and ±100 the full control effect
Target sequence (P11473 whole entry, looked up): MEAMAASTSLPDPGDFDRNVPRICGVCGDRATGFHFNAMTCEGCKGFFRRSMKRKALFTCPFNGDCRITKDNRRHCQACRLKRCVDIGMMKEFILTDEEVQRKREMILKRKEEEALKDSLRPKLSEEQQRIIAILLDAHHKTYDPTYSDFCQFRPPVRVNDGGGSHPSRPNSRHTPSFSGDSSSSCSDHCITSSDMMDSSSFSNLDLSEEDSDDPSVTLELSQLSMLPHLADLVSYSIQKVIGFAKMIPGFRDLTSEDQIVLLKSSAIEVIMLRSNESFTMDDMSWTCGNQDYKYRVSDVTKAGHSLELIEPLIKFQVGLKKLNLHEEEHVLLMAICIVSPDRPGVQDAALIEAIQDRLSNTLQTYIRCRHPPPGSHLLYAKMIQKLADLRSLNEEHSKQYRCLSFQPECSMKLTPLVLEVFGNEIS
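The screen uses fluorescence polarization to detect compounds that interfere with recruitment of the SRC2-3 coactivator peptide to VDR; plates are read after 2 h at room temperature.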
TCR act: Activators of T cell receptors: qHTS campaign | primary human leukocytes, anti-CD3, IL-2 HTRF, 48 h | 330,000 tested, under 10 active | Potency, µM (doses to about 9.22 µM), for inactives: top-dose activation of IL-2 secretion, usual class: activators | AID 504894, 2011; further: % of control where 0% means no effect
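Activity was scored as IL-2 release from primary human leukocytes given only a TCR signal (a-CD3 beads) plus compound for 48 hr. Detection used a two-antibody HTRF format read at 665nm.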
WRN inhibitor: qHTS for Inhibitors of WRN Helicase. WRN helicase unwinding, fluorescent forked duplex, kinetic. Potency, µM (doses to about 114 µM), for inactives: at the top dose activity change, negative = inhibition, hits mostly inhibitors. 360,000 compounds, 0.46% hits; further: potency means the concentration at half of the fitted maximal effect; on the % scale 0 is the no-effect control and ±100 the full control effect; nearly all actives have a fitted effect of over 55% in size
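Kinetic fluorescence helicase assay: unwinding of a quenched forked DNA duplex (100 nM final) with 2 mM ATP final raises red fluorescence (525/598 nm). Compounds sat 15 min at room temperature with 20 nM WRN beforehand.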
FEN1 inh: qHTS Assay for the Inhibitors of Human Flap endonuclease 1 (FEN1) | P39748 | Recombinant FEN1 flap cleavage, fluorescence, 15 min | Potency, µM (top dose mostly 114 µM), for inactives: at the top dose activity change, negative = inhibition, usual class: inhibitors | 390,000 compounds, 0.35% hits | AID 588795, 2011; further: potency means the concentration at half of the fitted maximal effect; on the % scale 0 is the no-effect control and ±100 the full control effect; nearly all actives have a fitted effect of over 65% in size
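Nuclease activity of 10 nM FEN1 was measured after 15 min of room-temperature exposure to titrated compounds, by adding 50 nM flap substrate and reading plates at 0 and 15 min.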
PLK1 PBD block: qHTS for Inhibitors of PLK1-PDB (polo-like kinase 1 - polo-box domain): Primary Screen; Serine/threonine-protein kinase PLK1 (Homo sapiens), P53350; Plk1 PBD binding of FITC phosphopeptide, fluorescence polarization; Potency, µM, without a hit: max response, negative = inhibition, hits mostly inhibitors; 360,000 compounds, 2.8% hits; further: potency means the concentration at half of the fitted maximal effect; series mostly up to about 57 µM; on the % scale 0 is the no-effect control and ±100 the full control effect; nearly all actives have a fitted effect of over 65% in size
An asterisk follows results filed as active; u = inconclusive; x = no result shown; [ ] = dose if it differs, or a comment. Unless noted, the call rests on the fitted dose curve; in most records, active means well fitted curve in the direction sought with a large enough effect; inconclusive means small, poorly fitted or top-dose-only effect, or another doubt; inactive means no such curve, though single readings can be large; an effect the other way counts as inactive or inconclusive.

SMILES	PI5P4Ka inh	VDR inhibitor	TCR act	WRN inhibitor	FEN1 inh	PLK1 PBD block
c1ccc(-c2cn3nc(-c4ccccc4)c(-c4ccccc4)nc3n2)cc1	x	4.6%	1.1%	-7.2%	-6.3%	26.7µM*
COc1cccc(Cn2nnc(C(=O)Nc3cc(C)ccc3OC)c2N)c1	-3.4	u	-4.4%	-0.3%	-10.0%	26.7µM*
COc1ccc(-c2c(O)c3cc(O)cc(O)c3oc2=O)cc1	x	13.7%	x	x	x	x
Cc1ccc(C(=O)CC2(O)C(=O)Nc3ccccc32)s1 (configuration not stated)	-54.5*	-4.6%	2.9%	6.7%	-3.1%	-7.6%
O=C(Nc1ccc(C2=NCCN2)cc1)c1ccc(C(=O)Nc2ccc(C3=NCCN3)cc2)c([N+](=O)[O-])c1	-28.4	-6.1%	2.2%	u	39.8µM*	7.6%
O=c1c2ccccc2c(-c2ccccc2)nn1Cc1c(Cl)cccc1Cl	x	8.6%	x	-13.0%	-3.4%	-1.4%
O=C(NCc1ccco1)C1CC(=O)N(c2ccc(Cl)cc2)C1 (configuration not stated)	2.4	-8.3%	1.1%	-1.6%	-9.0%	-8.1%
COC(=O)CC1c2ccccc2C(Cc2ccc3c(c2)OCO3)=C(C)N1C(=O)OC (configuration not stated)	x	-1.7%	x	x	x	x
COc1cc(O)c(C(=O)/C=C/c2ccccc2)c(OC)c1	23.7	14.1µM*	-1.6%	-10.3%	-6.7%	-9.3%
COCCOC(=O)c1[nH]c2c(c1C)C(=O)CC(c1ccccc1)C2 (configuration not stated)	-0.5	-1.7%	3.8%[46.1 µM]	-1.5%	-7.2%	-3.0%
CCOC(=O)c1sc(=S)n(C)c1NC(=O)c1ccc(OC)cc1	u	50.1µM*	0.9%	u	-0.9%	3.36µM*
CC(=O)c1cc(-c2ccccc2)n(CCC(=O)Nc2nc3c(C)cccc3s2)c1C	x	3.2%	x	x	-8.2%	x
Cc1nc2ccccc2c2oc(C(=O)Nc3ccc(C(C)C)cc3)cc12	11.6	8.4%	2.4%	-16.4%	-16.3%	-8.4%
COc1ccc(-n2sc3ccc(F)cc3c2=O)cc1	-86.7*	u	-1.4%	4.3%	u	2.67µM*
O=C(NCc1ccc(F)cc1)C(=O)NCC(c1cccs1)S(=O)(=O)c1cccs1 (configuration not stated)	x	7.7%	x	x	5.9%	x
O=C(/C=C/c1ccc2c(c1)OCCO2)c1ccccc1	1.2	50.1µM*	-1.2%	-15.9%	-18.5%	-14.7%
O=C1NC(=S)N/C1=C/C=C/c1ccccc1	6.0	3.8%	-2.4%	-4.1%	4.8%	-0.2%
COc1ccccc1/C=C/c1cncc(/C=C/c2ccccc2OC)c1	x	x	x	x	-9.3%	x
O=C(COc1ccc(Cl)cc1Cl)Nc1cccc(-c2ccc(N3CCOCC3)nn2)c1	-7.0	-13.6%	-3.4%	2.0%	7.2%	-8.1%
Cc1ccc(S(=O)(=O)Nc2nc(C)c(NC(=O)OCCCl)s2)cc1	1.1	89.1µM*	1.9%	-2.6%	1.0%	-14.0%
COC(=O)c1sccc1S(=O)(=O)N1CCN(c2cccc(C)c2C)CC1	x	-1.8%	x	x	-19.8%	x
CC[C@H](C)[C@@H]1NC(=O)[C@H](Cc2ccc(O)cc2)NC(=O)[C@@H](N)CSSC[C@@H](C(=O)N2CCC[C@H]2C(=O)N[C@@H](CC(C)C)C(=O)NCC(N)=O)NC(=O)[C@H](CC(N)=O)NC(=O)[C@H](CCC(N)=O)NC1=O	x	-0.9%	x	x	x	x
CC1CCN(S(=O)(=O)c2ccc3c(c2)N(CC(=O)NCc2ccccc2)C(=O)CO3)CC1	x	10.4%	x	x	-3.1%	x
Cc1ccc(S(=O)(=O)c2nc(C)oc2N2CCOCC2)cc1	-11.8	-17.2%	-6.3%	-17.7%	4.7%	21.2µM*
c1ccc(-c2cccc(N3CCCC4(CCNCC4)C3)c2)cc1	x	50.1µM*	x	x	x	x
O=C(O)Cc1ccc(C(=O)CSc2ccccc2)s1	-58.7*	u	4.4%	u	-31.8%	11.9µM*
Cc1ccc2nc(N3C(=O)C(O)=C(C(=O)c4ccc(C)o4)C3c3ccco3)sc2c1 (configuration not stated)	u	u	2.5%	-4.8%	-16.8%	u
